Measured values published in PubChem BioAssay AID2685 (National Center for Advancing Translational Sciences (NCATS), 2010).
Among all 320,000 compounds or so, about 2,100 (0.66%) were called active. Roughly 53% stayed inconclusive and do not appear here. Calls follow the shape of the dose curve; as a rule, active = well fitted inhibition curve with a large enough effect in the signal ratio, with a control signal flat (not every such curve was filed as active); inconclusive = small, poorly fitted or top-dose-only effect, or effect the other way, or a change in a side signal; inactive = flat fitted curve, though single readings scatter; the % refers to the signal ratio. This excerpt belongs to a sample that is enriched for actives.

Experiment: qHTS Assay for Lipid Storage Modulators in Drosophila S3 Cells;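 as to cell number change: cells counted by Cell Tracker Red CMTPX staining in the red channel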
Details: BODIPY lipid droplet fluorescence, 18-24 h, cells fed with added oleic acid; cell number change: measured here: cell count max response; series mostly up to 46.1 µM
Outline: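 Drosophila S3 cells got compounds at several concentrations plus oleic acid (400 uM solution). Laser-scanning cytometry with 488 nm excitation read lipid droplets at 500-530 nm and cells at 575-640 nm. Percent activity was relative to 20 uM Triacsin C.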
Potency is read from the fitted curve at half-maximal effect.

Structure (SMILES)	Potency	cell number change [%]
O=C(Nc1ccc2oc(-c3cccnc3)nc2c1)c1ccc([N+](=O)[O-])o1	3.66 µM (active)	-27.4
CS(=O)(=O)N(CC(=O)Nc1ccccc1-c1ccccc1)c1ccccc1	inactive	6.57
CS(=O)(=O)c1ccc(C(=O)NC2CCCCC2)cc1	inactive	6.12
CCOc1cc(C2C(C#N)=C(N)SC(N)=C2C#N)ccc1OCCN1CCOCC1	inactive	–
COc1ccc(CNC(=S)Nc2ccccc2)cc1Cl	inactive	0.106
CCc1cc(=O)oc2c3c(cc(OCC(=O)NCCC(=O)O)c12)OC(C)(C)CC3	inactive	4.77
COc1cc(NC(=O)c2ccccc2)c(OC)cc1NC(C)=O	inactive	-0.51
O=S(=O)(O)c1cc(OS(=O)(=O)c2ccccc2)cc2ccccc12	inactive	6.99
c1ccc(CN2CCOCCOCCOCC2)cc1	inactive	-1.02
CC(=O)NCCC(=O)Nc1nc(-c2cccs2)c(-c2cccs2)s1	inactive	13.4
O=C(CCN1C(=O)/C(=C\c2ccco2)SC1=S)Nc1ccc(C(=O)O)c(O)c1	inactive	1.15
CCS(=O)(=O)N1CCN(S(=O)(=O)c2ccc(S(=O)(=O)NC3CC3)cc2)CC1	6.51 µM (active)	8.57
C=CCC1(N(C(C)=O)c2ccccc2C)CCCCC1	inactive	-21.1
O=C(COC(=O)c1ccc[nH]c1=O)NC1CCCc2ccccc21 (stereo unspecified)	inactive	6.05
O=C(O)CCN=C1CCCc2ccccc2N1	inactive	-7.32
C/C(=N\NC(=O)c1nn(C)c(C)c1Br)c1ccc(NC(=O)C2CCCC2)cc1	inactive	-25.5
C=CCC(NCc1ccco1)c1ccc(OC)c(OC)c1 (stereo unspecified)	23.1 µM (active)	–
O=C(O)c1ccc(NS(=O)(=O)c2cc(Cl)ccc2Cl)cc1	inactive	3.91
CCOC(=O)N1CCN(c2ncc(C(F)(F)F)cc2Cl)CC1	inactive	23.9
Cc1cccc(-c2nnc(SCC(=O)O)n2Cc2ccccc2)c1	inactive	-0.739
Cc1cc(Nc2ccccc2)nc(NCc2ccccc2)n1	8.2 µM (active)	-27.7
CCCOc1ccc(/C=N/Nc2ccc(C(=O)O)cc2)c(OCCC)c1	inactive	9.43
CC(=O)N1N=C(c2ccc(NS(=O)(=O)c3ccccc3)cc2)CC1c1ccco1 (stereo unspecified)	9.2 µM (active)	-11.6
CCN(CC)c1ccc(/C=N/Nc2ccccc2)c(O)c1	inactive	-10.7
